Laboratory results from ChEMBL document CHEMBL3988442, “University of Dundee, Small-Polar-MMV Screening Library” (2021).
The campaign covered roughly 66,000 compounds. About 960 (1.5%) showed an effect of 50% or more. The list comes from a sample in which strong results are over-represented; it also holds similar structures and randomly drawn compounds.

Tested on: Trypanosoma brucei
Assay: Trypanosoma brucei 72 hour study
Type: functional, organism-based
Set-up: scale not given: in the data most compounds retested in dose-response had high values

## CN1CCC(NCC(O)c2cccc(OCc3ccccc3)c2)CC1 (stereo not given)
30 µM, 30.03 µM
  Percent Effect: 101.3%

## Cl.c1cc(NCc2ccncc2)nc(C2CCCN2)c1 (stereo not given)
30.3 µM, […]
  Percent Effect: 7.613%

## Cc1ccc(-n2ncc3c2CCCC3N)cc1C (stereo not given)
30 µM, 30.03 µM
  Percent Effect: -37.31%

## Cc1cc(C)cc(-n2ncc3c2CCCC3N)c1 (stereo not given)
30 µM, 30.03 µM
  Percent Effect: -36.85%

## CC(C)(C)c1ccc(-n2ncc3c2CCCC3N)cc1 (stereo not given)
30 µM, 30.03 µM
  Percent Effect: 97.82%

## CN(C)C(=O)C1CCN(C2CCN(CC3CC3)CC2)CC1.O=C(O)C(F)(F)F.O=C(O)C(F)(F)F
30.3 µM, […]
  Percent Effect: -10.13%

## CCc1nc(C2CCCN2C(=O)c2ccc3c(c2)nnn3C)no1 (stereo not given)
10 µM
  Percent Effect: -25.38%
30.3 µM, […]
  Percent Effect: -22.91%

## c1ccc(-c2nc(CN3CCCC3Cn3cncn3)no2)cc1 (stereo not given)
30.3 µM, […]
  Percent Effect: 6.98%

## CC1CCN(C(=O)C2CCN(c3ccc(Cl)cc3C#N)CC2)CC1
30.3 µM, […]
  Percent Effect: 28.97%

## N#Cc1cc(Cl)ccc1N1CCN(C(=O)C2CCC2)CC1
30.3 µM, […]
  Percent Effect: 81.04%

## CCN(CC)C(=O)C1CCN(c2ccc(Cl)cc2C#N)CC1
30.3 µM, […]
  Percent Effect: -5.722%

## O=C(O)C(F)(F)F.O=C(c1cccnc1)N1CCC2(CC1)COCCN(c1ncccn1)C2
30 µM, 30.03 µM
  Percent Effect: -13.17%

## COc1ccc(N2Cc3nc(N)ncc3C2=O)cc1Cl
30 µM, 30.03 µM
  Percent Effect: -4.562%

## Cc1cc(S(=O)(=O)NCC(C)(C)N)c(F)cc1F.Cl
30 µM, 30.03 µM
  Percent Effect: -16.3%

## CC(C)Nc1nc2c(cc1C(=O)NCC1CC1)CCNCC2.O=C(O)C(F)(F)F.O=C(O)C(F)(F)F
30 µM, 30.03 µM
  Percent Effect: -26.83%

## CNC(=O)c1cc2c(nc1NCC1CC1)CCNCC2
30 µM, 30.03 µM
  Percent Effect: -38.29%

## CC(C)CNc1nc2c(cc1C(=O)NCC1CC1)CCNCC2
30 µM, 30.03 µM
  Percent Effect: 100.1%

## O=C(O)C(F)(F)F.O=C1CCCN1Cc1nnc2n1CCN(Cc1ccccn1)CC2
30.3 µM, […]
  Percent Effect: -8.188%

## Cc1cc(C[C@@H]2CCC[C@H]2NCc2c[nH]nc2-c2ccccc2)on1.O=C(O)CC(O)(CC(=O)O)C(=O)O
30.3 µM, […]
  Percent Effect: 19.9%

## CNC(=O)c1cc2c(nc1NCC(C)C)CCN(c1ncccn1)CC2.O=C(O)C(F)(F)F
30.3 µM, […]
  Percent Effect: 98.85%

## CNC(=O)c1cc2c(nc1NCC(C)C)CCN(C)CC2.O=C(O)C(F)(F)F.O=C(O)C(F)(F)F
30.3 µM, […]
  Percent Effect: -104.3%

## CNC(=O)c1cc2c(nc1NCC(C)C)CCN(c1ccncn1)CC2.O=C(O)C(F)(F)F
30 µM, 30.03 µM
  Percent Effect: -20.72%

## O=C(CSc1ccc2c(c1)OCCO2)NS(=O)(=O)c1cc(F)ccc1F
30 µM, 30.03 µM
  Percent Effect: 61.54%

## O=C(CSc1ccc2c(c1)OCCO2)NS(=O)(=O)c1ccccc1F
30 µM, 30.03 µM
  Percent Effect: -24.23%

## O=C(CSc1ccc(F)c(F)c1)NS(=O)(=O)c1ccc2c(c1)OCCO2
30 µM, 30.03 µM
  Percent Effect: -8.026%

## CN1C(=O)CC(c2ccccc2)C12CCN(CC1CCOCC1)CC2.O=C(O)C(F)(F)F (stereo not given)
30.3 µM, […]
  Percent Effect: -3.358%

## O=C(O)C(F)(F)F.O=C(O)C(F)(F)F.O=c1cc(Cn2cncn2)nc2n1CCCN(CCN1CCCC1)C2
30 µM, 30.03 µM
  Percent Effect: 14.15%

## O=C(O)C(F)(F)F.O=c1cc(Cn2cncn2)nc2n1CCCN(Cc1ccc(F)cc1)C2
30 µM, 30.03 µM
  Percent Effect: 27.77%

## COCCN1CCCn2c(nc(Cn3cncn3)cc2=O)C1.O=C(O)C(F)(F)F
30 µM, 30.03 µM
  Percent Effect: 64.46%

## O=C(O)C(F)(F)F.c1cnc(NCc2nnn3c2CN(CC2CC2)CCC3)nc1
30.3 µM, […]
  Percent Effect: -52.08%

## Cc1nn(C)c(N(C)C)c1CNC1CCc2cc(F)ccc21.Cl (stereo not given)
10 µM
  Percent Effect: -39.72%

## Cc1ccc(C(=O)N2CCc3ncc(Cn4cccn4)n3CC2)cn1
30.3 µM, […]
  Percent Effect: -7.438%

## Cn1cccc1C(=O)N1CCc2ncc(Cn3cccn3)n2CC1
30 µM, 30.03 µM
  Percent Effect: 59.24%

## O=C(c1ccoc1)N1CCc2ncc(Cn3cccn3)n2CC1
30.3 µM, […]
  Percent Effect: -11.59%

## CS(=O)(=O)NCc1cncc2c1CCN(C(=O)c1cccnc1)C2.Cl.Cl
30.3 µM, […]
  Percent Effect: -7.257%

## COCC1CN(Cc2ccoc2)Cc2nnn(C)c21.O=C(O)C(F)(F)F (stereo not given)
30 µM, 30.03 µM
  Percent Effect: -46.26%

## CCc1c(C)nc2cc(C3CCN(CCc4ccccc4)C3)nn2c1O (stereo not given)
30.3 µM, […]
  Percent Effect: 58.63%

## CCc1c(C)nc2cc(C3CCN(Cc4cccnc4)C3)nn2c1O (stereo not given)
30.3 µM, […]
  Percent Effect: 7.415%

## CCc1c(C)nc2cc(C3CCN(Cc4cccc(F)c4)C3)nn2c1O (stereo not given)
30.3 µM, […]
  Percent Effect: 27.1%
